ChEMBL document CHEMBL4513216, “Probing the Open Global Health Chemical Diversity Library for Multistage-Active Starting Points for Next-Generation Antimalarials” (ACS Infect Dis, 2020)
In all, about 68,000 compounds went through this assay and about 2,700 (4%) showed an effect of 50% or more. Only a selection was taken, and strong results are over-represented in it overall.

test system: Plasmodium berghei; assay: Screen against P. berghei liver stage (PbLuc), transformed with Luciferase, at 2uM; type: functional, HepG2; details: tested at 2 uM

Compound | INHIBITION
CC(=O)N1CCC(N2CCOC(CC3CCCCC3)C2)CC1 (centres undefined) | 56.69%
Cc1oc(CN(C)C(=O)c2ccc(C(F)(F)F)cc2)cc1C(=O)O | 40.4%
CC1COCCN1C(=O)c1cnccn1 (centres undefined) | -108.55%
Cc1noc(C)c1CN(C)C(=O)c1ccc(C(N)=O)nc1 | 17.31%
Cc1cc(C2CCNCC2)nc(-c2ccsc2)n1 | 24.98%
Cn1nc(C(=O)N2CCOCC2)c2c1CN(CC1CCC1)C2 | 36.29%
CC(C)c1ccc(CN2CCN(C(=O)c3cc(C4CC4)[nH]n3)CC2)cc1 | 38.87%
Cc1ccc(CN2CCN(c3ncccc3Cl)CC2CCO)cc1 (centres undefined) | -87.47%
O=C(O)c1sccc1Oc1ccc(NC(=O)C2CC2)cc1 | 19.62%
Cc1cnc2c(S(=O)(=O)NCC3CCN(C4CC4)C3)cccc2c1 (centres undefined) | 51.21%
Cc1nc(CNc2nc3c(s2)c(C)nn3C)cs1 | 38.49%
Cc1cc(C)n(C2CCCN(C(=O)CCNS(C)(=O)=O)C2)n1 (centres undefined) | 15.31%
CCNC(=O)N1CCc2ccc(NC(=O)C(C)c3ccsc3)cc21 (centres undefined) | -44.17%
Cc1ccc(CN2CCc3c(COCC4CC4)nn(C)c3C2)s1 | 22.12%
Cc1cccc(C)c1OC1CN(C(=O)C2CCCN(C(=O)N(C)C)C2)C1 (centres undefined) | 10.04%
CCOc1nnc(CN2CCN(CCOC)C(CC)C2)s1 (centres undefined) | -8.54%
O=C(NCCc1cc(N2CCOCC2)nc(NC2CC2)n1)C1CC1 | 38.45%
c1ccc(-c2nc(CN3CCOC(Cn4cncn4)C3)cs2)cc1 (centres undefined) | 31.57%
CN(Cc1ccc(N(C)C)cc1)C(=O)CS(=O)(=O)c1ccc(Cl)cc1 | 9.02%
COCCN1CC(Nc2nc(C3CCCC3)nc3c2cnn3C)CC1=O (centres undefined) | 40.4%
O=C(c1cc(CC2(NCc3ccccc3)COC2)no1)N1CCCCC1 | 56.76%
Cc1ccc(C2CSCCN2CCS(C)(=O)=O)cc1 (centres undefined) | 38.67%
CNC(=O)Cc1ccc(NC(=O)NCC(C)c2ncc(C)s2)cc1 (centres undefined) | 50.59%
CCN(Cc1ccccc1)C(=O)CN1CCOC(Cn2cncn2)C1 (centres undefined) | 32.41%
CC(C)n1cnc2c(-c3cccnc3)nc(C3CCNCC3)cc21 | -17.24%
Cc1ccc(-n2nnc(C(=O)NC(C)C)c2C2CC2)cc1 | 82.5%

Compound | INHIBITION
CN(C)CCN1C(=O)CC[C@@H]2[C@H]1CCN2C(=O)c1ccc(C#N)cc1 | 33.35%
CCn1c(N)nc2cc(C(=O)N3CCCN(C)CC3)cnc21 | 63.1%
O=C(CCNc1ncccn1)NCc1ccc(Br)s1 | 64.22%
Cc1nc(CN(C)C)cc(N2CCCC(COc3ccc(F)cc3)C2)n1 (centres undefined) | 40.47%
Cn1cnc(S(=O)(=O)NCC2(O)CCOc3ccccc32)c1 (centres undefined) | 45.19%
CCS(=O)(=O)N1CCc2cc(C(=O)N(C)C)c(NCC3CC3)nc2CC1 | 27.08%
c1cc(CN2C[C@@H]3OCCN(CCN4CCCC4)[C@@H]3C2)co1 | 2.87%
CCOc1nc2cccnc2n(CC(=O)NCCOC)c1=O | 74.49%
COCc1nc(C(=O)N2CCCCC2Cn2cc(C)cn2)cs1 (centres undefined) | 29.71%
Cc1cc(C(=O)N(C)Cc2cccs2)nc(N2CCCC2)n1 | 50.9%
Cc1ccc(CN(CCCn2ccnc2)Cc2cccs2)s1 | 32.53%
CCC1CN(CC(=O)N2CCC2)CCN1CCOC (centres undefined) | 24.15%
Cc1cccc(CNc2n[nH]c(C)n2)c1 | 14.11%
COc1ccc(CN2C[C@@H]3OCCN(CCN4CCCC4)[C@@H]3C2)cc1 | 28.85%
CCc1cnc(CN(C(C)=O)C2CCN(CC(=O)N3CCCC3)C2)o1 (centres undefined) | 75.98%
Cc1cccc(CN2CCc3ncnc(-c4ccsc4)c3CC2)n1 | -1.33%
COc1ccc(C2=CCN(C(=O)C3CCN(C)C(=O)C3)CC2)cc1 (centres undefined) | 17.39%
Clc1ccccc1C1(c2ccnc(C3CCCC3)n2)CCNCC1 | 11.94%
CCOc1ccccc1OC1CCN(C(=O)c2cc[nH]n2)CC1 | 7.54%
CCCc1nnc(N2CCN(c3ccccc3OCC)CC2)o1 | -11.34%
CS(=O)(=O)N1CCC2(CC1)COC(COc1cccnc1)C2 (centres undefined) | 19.91%
O=C(Nc1ccc(F)cc1F)N(CCC(F)(F)F)C[C@H](O)CO | 66.83%
CCc1cnc(CNC(=O)NCCCO)s1 | 52.85%
CCn1c(-c2ccccc2)nn(CC(=O)NCCc2ccc(C)s2)c1=O | 47.25%
O=C(Nc1cnn(CCN2CCOCC2)c1)c1ccccc1Cl | 28.33%
COC(=O)CNC(=O)C12CCC(=O)N1c1cc(Cl)ccc1S2 (centres undefined) | 48.21%

Compound | INHIBITION
Cc1cccc(CCC(=O)N2CCOCC2c2c(C)n[nH]c2C)c1 (centres undefined) | 74.35%
CCC1c2ccsc2CCN1C(=O)NCc1ccc(C)nc1 (centres undefined) | 11.09%
OC(CN1CCN(CC(F)F)CC1)c1ccc(Br)cc1 (centres undefined) | 15.84%
O=C1[C@H]2CN(CC3CCOCC3)C[C@H]2CN1Cc1cccc(F)c1 | 14.13%
CN(C)S(=O)(=O)N1CCC(c2nnc(C(F)(F)F)o2)CC1 | 14.97%
COCC(C)Nc1ccc(-c2nc(Cc3ccc(F)cc3)no2)cn1 (centres undefined) | 31.51%
COCC1CN(C(=O)CC2Cc3ccccc3C2)Cc2c1cnn2C (centres undefined) | 56.25%
CCn1cc(C(=O)NCC(OC)c2cccc(Cl)c2)cn1 (centres undefined) | 55.73%
Cc1nnsc1C(=O)N1CCN(CC2CC2)[C@@H]2CS(=O)(=O)C[C@@H]21 | 0.54%
O=C(CCn1cncn1)Nc1ccc(F)cc1OCC1CC1 | 14.47%
CCC(=O)NCc1cc(Br)ccc1OC(F)F | 43.8%
CCC(=O)Nc1cccc(C(=O)NCCC2=CSC3=NCCCN23)c1 | -17.86%
Cn1ccnc1-c1cn(CCCc2csc(N)n2)nn1 | -21.39%
COC(=O)[C@H]1CN(C(=O)NC(C)C)CCN1C(=O)C1CCCCC1 | 16.67%
CN(C)C(CNC(=O)NCc1cc[nH]n1)c1ccco1 (centres undefined) | 53.61%
O=C(NCCS(=O)(=O)N1CCN(c2ncccn2)CC1)c1ccccc1 | 30.62%
Cc1cnc(CN2C[C@H]3CC(Oc4ccccc4)C[C@H]3C2)cn1 (some centres undefined) | 25.06%
CCn1cc(CNCCNc2ncc(Cl)cc2Cl)cn1 | -30.98%
CC(C)C(=O)N1CCCC1C(=O)Nc1ccc(F)c(F)c1 (centres undefined) | 55.29%
CC1CCCN(CCNC(=O)c2ccn(-c3ccccc3)n2)C1 (centres undefined) | -61.61%
CN(C)C(=O)Cc1ccc(NC(=O)c2cn(C)nn2)cc1 | 29.87%
Cc1cncc(C2CCCN(C(=O)c3ccc(C)[nH]c3=O)C2)n1 (centres undefined) | 17.71%
O=C(CN1CCNC1=O)NCc1ccc2sccc2c1 | -18.57%
COc1ccc(C)cc1CN1CCC(c2cc3ncccc3cn2)CC1 | -17.29%
CC1(C)CNC(=O)c2nc(C3CCN(C(=O)C4CC4)CC3)[nH]c2C1 | 33.4%
NC(=O)NCCC(=O)N1CCC(c2cc(Cc3ccccc3)n[nH]2)CC1 | 42.27%

Compound | INHIBITION
COCCc1noc(CN2CCCC(Cn3nc(C)nc3C)C2)n1 (centres undefined) | 30.91%
Cn1cc(CN2CCC(F)(F)C3(CCN(c4ncccn4)C3)C2)cn1 (centres undefined) | 11.54%
NC1CCc2c(ccc(=O)n2Cc2ccncc2)C1 (centres undefined) | 55.11%
COc1ccccc1CC(=O)N1CCC(NCc2c[nH]nc2C)CC1 | -14.17%
CCCc1nnsc1C(=O)N1CCN(CC(C)O)CC1 (centres undefined) | -47.97%
O=C(c1ccco1)N1CCOC2(COCCN(c3ncccn3)C2)C1 (centres undefined) | 36.06%
Cc1cccc(N2CCN(C(=O)NC(C)c3nncn3C)CC2)c1C (centres undefined) | 38.76%
CCN(CC)CCN(C)c1nc(-c2ccc(Cl)cc2)nc2c1CNC2 | 81.59%
Cc1cnn(CCC(=O)N2CCN(C(=O)C3CC3)[C@@H]3CS(=O)(=O)C[C@@H]32)c1 | 59.94%
Cc1cc(C2CCCN(Cc3cccnc3)C2)n[nH]1 (centres undefined) | 30.82%
CN(Cc1noc(C2CC2)n1)C1CCN(CCn2cc(C#N)cn2)C1 (centres undefined) | -9.17%
c1ccn2cc(CN3CCCC(c4ccn[nH]4)C3)nc2c1 (centres undefined) | 13.4%
OC1(Cn2ccc3ncccc32)CCN(Cc2ccccc2F)CC1 | 22.81%
CSCCC(=O)N1CCN(CC(C)O)CC1 (centres undefined) | 52.3%
O=S(=O)(c1cccnc1)N1C[C@H]2CC[C@@H](C1)N(Cc1ccccn1)C2 | -3.6%
CN(C)C[C@H]1C[C@@H]2CN(C(=O)c3ccco3)C[C@@H]2O1 | 10.49%
O=C(CCc1ccco1)Nc1cc(C(F)(F)F)c[nH]c1=O | 19.35%
Cc1cc(=O)n2ncnc2n1CC(O)c1ccccc1Cl (centres undefined) | 5.36%
O=C(NCCC1COc2ccccc2O1)c1ccc(N2CC(O)C2)nc1 (centres undefined) | 13.19%
NC(=O)NC(=O)CCSCc1coc(-c2cccc(Cl)c2)n1 | 16.25%
CCN1CCN(C)C2(CCN(Cc3ccsc3)CC2)C1=O | 38.64%
Cc1noc([C@H]2C[C@H]3OCC[C@H]3N(Cc3ccc(F)cc3)C2)n1 | 20.41%
CN(Cc1cc2n(n1)CCN(C(=O)[C@H]1CCCO1)C2)Cc1nccs1 | 24.08%
c1ccc2oc(CCCN3CCCC3c3noc(C4CC4)n3)nc2c1 (centres undefined) | 18.86%
COc1c(CNC2CCN(C(=O)C(C)C)CC2)c(C(C)C)nn1C | 11.2%
COc1ccc(S(=O)(=O)NCCCc2ccc(N(C)C)cc2)cc1F | 25.53%
